In PubChem BioAssay AID1159580 (chemical genetic matrix, 2015):
The whole screen tested about 5,500 compounds, of which about 2,000 (36%) were called active. Not shown: some 18% with an inconclusive outcome. Rule as the data show it: active = normalized growth mostly below about 0.91 (no sharp cut-off); inconclusive = no clear call, values can overlap the other calls; inactive = mostly above about 0.92. The list shows a part of the results.

Assay: chemical genetic growth profiling, strain panel (AID 1159580);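 also: tested at 20 µM; growth read once vehicle control cultures reached saturation at 30 °C; 1 = growth at the plate median or of vehicle wells; lower values mean less growth of the strain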
Conditions: S. cerevisiae deletion strains, growth OD
[1] = locus YAR019C, strain CDC15, hits give low values
[2] = locus YBL105C, strain PKC1, hits give low values
[3] = locus YBR135W, strain CKS1, hits give low values
[4] = locus YBR136W, strain MEC1, hits give low values
[5] = locus YBR160W, strain CDC28, hits give low values
[6] = locus YDL017W, strain CDC7, hits give low values
[7] = locus YDL028C, strain MPS1, hits give low values
[8] = locus YDL101C, strain DUN1, hits give low values
[9] = locus YDL108W, strain KIN28, hits give low values
[10] = locus YDL132W, strain cdc53, hits give low values
[11] = locus YDL214C, strain PRR2, hits give low values
[12] = locus YDR052C, strain DBF4, hits give low values
[13] = locus YDR054C, strain cdc34, hits give low values
[14] = locus YDR226W, strain ADK1, hits give low values
[15] = locus YDR477W, strain SNF1, hits give low values
[16] = locus YER123W, strain YCK3, hits give low values
[17] = locus YER133W, strain GLC7, hits give low values
[18] = locus YFL009W, strain cdc4, hits give low values
[19] = locus YFL029C, strain CAK1, hits give low values
[20] = locus YFR003C, strain YPI1, hits give low values
[21] = locus YFR019W, strain FAB1, hits give low values
[22] = locus YFR028C, strain CDC14, hits give low values
[23] = locus YGR040W, strain KSS1, hits give low values
[24] = locus YGR052W, strain FMP48, hits give low values
[25] = locus YGR092W, strain DBF2, hits give low values
[26] = locus YHR030C, strain SLT2, hits give low values
[27] = locus YHR079C, strain IRE1, hits give low values
[28] = locus YHR082C, strain KSP1, hits give low values
[29] = locus YHR205W, strain SCH9, hits give low values
[30] = locus YIL147C, strain SLN1, hits give low values
[31] = locus YJL095W, strain BCK1, hits give low values
[32] = locus YJL128C, strain PBS2, hits give low values
[33] = locus YJL157C, strain FAR1, hits give low values
[34] = locus YJR016C, strain ILV3, hits give low values
[35] = locus YJR066W, strain TOR1 (second series), hits give low values
[36] = locus YJR066W, strain TOR1, hits give low values
[37] = locus YKL048C, strain ELM1, hits give low values
[38] = locus YKL067W, strain YNK1, hits give low values
[39] = locus YKL101W, strain HSL1, hits give low values
[40] = locus YKL193C, strain SDS22, hits give low values
[41] = locus YKL203C, strain TOR2, hits give low values
[42] = locus YLR113W, strain HOG1, hits give low values
[43] = locus YLR133W, strain CKI1, hits give low values
[44] = locus YLR403W, strain SFP1, hits give low values
[45] = locus YML070W, strain DAK1, hits give low values
[46] = locus YMR001C, strain CDC5, hits give low values
[47] = locus YMR205C, strain PFK2 (second series), hits give low values
[48] = locus YMR277W, strain FCP1, hits give low values
[49] = locus YNL006W, strain LST8, hits give low values
[50] = locus YNL020C, strain ARK1, hits give low values
[51] = locus YNL161W, strain CBK1, hits give low values
[52] = locus YNL183C, strain NPR1, hits give low values
[53] = locus YNL207W, strain RIO2, hits give low values
[54] = locus YNL222W, strain SSU72, hits give low values
[55] = locus YNL307C, strain MCK1 (second series), hits give low values
[56] = locus YOL078W, strain AVO1, hits give low values
[57] = locus YOL136C, strain PFK27, hits give low values
[58] = locus YOR061W, strain CKA2, hits give low values
[59] = locus YOR119C, strain RIO1, hits give low values
[60] = locus YOR231W, strain MKK1, hits give low values
[61] = locus YOR329C, strain SCD5, hits give low values
[62] = locus YPL031C, strain PHO85, hits give low values
[63] = locus YPL153C, strain RAD53, hits give low values
[64] = locus YPL204W, strain HRR25, hits give low values
[65] = locus YPL209C, strain IPL1, hits give low values
[66] = locus YPL256C, strain CLN2, hits give low values
[67] = locus YPR025C, strain CCL1, hits give low values
[68] = locus YPR106W, strain ISR1, hits give low values
[69] = locus YPR111W, strain DBF20, hits give low values
[70] = strain NNK1, hits give low values
[71] = strain TSCII, hits give low values

Measured: normalized growth

O=C1OC(Nc2ccccc2SCc2ccccc2Cl)c2ccccc21 (configuration not stated)
inactive: [1] 0.985 | [2] 0.977 | [3] 0.97 | [4] 0.973 | [5] 0.981 | [6] 0.989 | [7] 0.984 | [8] 0.971 | [9] 0.977 | [10] 0.962 | [11] 0.903 | [12] 0.989 | [13] 0.98 | [14] 0.965 | [15] 0.928 | [16] 0.89 | [17] 0.897 | [18] 0.97 | [19] 0.971 | [20] 0.983 | [21] 0.886 | [22] 0.967 | [23] 0.899 | [24] 0.87 | [25] 0.855 | [26] 0.867 | [27] 0.905 | [28] 0.948 | [29] 0.798 | [30] 0.977 | [31] 0.814 | [32] 0.937 | [33] 0.905 | [34] 0.98 | [35] 0.846 | [36] 0.914 | [37] 0.963 | [38] 0.908 | [39] 0.907 | [40] 0.979 | [41] 0.93 | [43] 0.899 | [44] 0.83 | [45] 0.903 | [46] 0.98 | [47] 0.912 | [48] 0.979 | [49] 0.975 | [50] 0.916 | [51] 0.976 | [52] 0.909 | [53] 0.968 | [54] 0.974 | [55] 0.862 | [56] 0.97 | [57] 0.854 | [58] 0.888 | [59] 0.964 | [60] 0.895 | [61] 0.984 | [62] 0.912 | [63] 0.934 | [64] 0.882 | [65] 0.978 | [66] 0.953 | [67] 0.984 | [68] 0.976 | [69] 0.955 | [70] 0.971 | [71] 0.965
active: [42] 0.832

CCC1(c2ccccc2)OC(c2cc(Cl)cc(Cl)c2O)Nc2ccccc21 (configuration not stated)
inactive: [1] 0.96 | [2] 0.964 | [3] 0.965 | [4] 0.968 | [5] 0.964 | [6] 0.965 | [7] 0.966 | [8] 0.986 | [9] 0.968 | [10] 0.963 | [11] 0.705 | [12] 0.976 | [13] 0.954 | [14] 0.97 | [17] 0.734 | [18] 0.962 | [19] 0.967 | [20] 0.958 | [22] 0.963 | [24] 0.651 | [28] 0.689 | [29] 0.639 | [30] 0.964 | [32] 0.93 | [34] 0.962 | [35] 0.633 | [36] 0.572 | [40] 0.971 | [41] 0.751 | [46] 0.971 | [48] 0.968 | [49] 0.969 | [51] 0.962 | [52] 0.646 | [53] 0.96 | [54] 0.956 | [56] 0.967 | [59] 0.753 | [61] 0.962 | [62] 0.685 | [65] 0.954 | [67] 0.96 | [68] 0.954 | [69] 0.957 | [70] 0.963 | [71] 0.966
active: [15] 0.689 | [16] 0.513 | [21] 0.738 | [23] 0.689 | [25] 0.233 | [26] 0.449 | [27] 0.461 | [31] 0.464 | [33] 0.564 | [37] 0.717 | [38] 0.696 | [39] 0.678 | [42] 0.539 | [43] 0.623 | [44] 0.572 | [45] 0.561 | [47] 0.688 | [50] 0.552 | [55] 0.551 | [57] 0.452 | [58] 0.469 | [60] 0.476 | [63] 0.562 | [64] 0.604 | [66] 0.47
